Biological target: HOXC10 (Homo sapiens, UniProt Q9NYD6 254-340, K271E)
Test: PBM; 200 nM protein, PBS
Conditions: dsDNA, one strand shown

Chain of HOXC10 (Q9NYD6 254-340 K271E): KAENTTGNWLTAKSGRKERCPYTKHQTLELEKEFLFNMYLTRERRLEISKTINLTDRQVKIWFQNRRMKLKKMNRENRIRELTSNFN

Row | Sequence | binding signal
1 | AGTTTTAT | 11.3 upbm affinity estimate (log intensity, higher = more binding, comparable within an allelic series)
2 | AACATAAA | 11.3 upbm affinity estimate (log intensity, higher = more binding, comparable within an allelic series)
3 | CACATAAA | 11.3 upbm affinity estimate (log intensity, higher = more binding, comparable within an allelic series)
4 | ACATAAAT | 11.3 upbm affinity estimate (log intensity, higher = more binding, comparable within an allelic series)
5 | GCAGTAAA | 11.1 upbm affinity estimate (log intensity, higher = more binding, comparable within an allelic series)

Biological target: MSX2 (Homo sapiens, UniProt P35548 130-214)
Test: PBM; 200 nM protein, PBS
Conditions: dsDNA, one strand shown

Chain of MSX2 (Homo sapiens, UniProt P35548 130-214) (P35548 130-214): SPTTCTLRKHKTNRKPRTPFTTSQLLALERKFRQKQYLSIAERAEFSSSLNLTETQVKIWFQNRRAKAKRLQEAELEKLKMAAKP

Row | Sequence | binding signal
6 | ATCAATCC | 11.1 upbm affinity estimate (log intensity, higher = more binding, comparable within an allelic series)
7 | AGTCCTAA | 11.4 upbm affinity estimate (log intensity, higher = more binding, comparable within an allelic series)
8 | AAGAATCA | 10.8 upbm affinity estimate (log intensity, higher = more binding, comparable within an allelic series)
9 | AACAAGAG | 10.3 upbm affinity estimate (log intensity, higher = more binding, comparable within an allelic series)
10 | AAACGATC | 10.9 upbm affinity estimate (log intensity, higher = more binding, comparable within an allelic series)
11 | ATCATCGG | 10.9 upbm affinity estimate (log intensity, higher = more binding, comparable within an allelic series)
12 | AATCGCAT | 10.9 upbm affinity estimate (log intensity, higher = more binding, comparable within an allelic series)
13 | ACCTCAAT | 11 upbm affinity estimate (log intensity, higher = more binding, comparable within an allelic series)
14 | GGAAATAA | 11.7 upbm affinity estimate (log intensity, higher = more binding, comparable within an allelic series)
15 | ATCAAAAT | 11.2 upbm affinity estimate (log intensity, higher = more binding, comparable within an allelic series)
16 | CAATCCGA | 10.8 upbm affinity estimate (log intensity, higher = more binding, comparable within an allelic series)
17 | CAAATTCA | 10.9 upbm affinity estimate (log intensity, higher = more binding, comparable within an allelic series)
18 | AAGCAAAT | 11.3 upbm affinity estimate (log intensity, higher = more binding, comparable within an allelic series)
19 | ATTTTTGG | 10.7 upbm affinity estimate (log intensity, higher = more binding, comparable within an allelic series)
20 | AATCAGGC | 11.4 upbm affinity estimate (log intensity, higher = more binding, comparable within an allelic series)
21 | ATTTGTCC | 11.1 upbm affinity estimate (log intensity, higher = more binding, comparable within an allelic series)

Row | Sequence | binding signal
22 | GACCATTA | 11.8 upbm affinity estimate (log intensity, higher = more binding, comparable within an allelic series)
23 | CAAATAAG | 11.1 upbm affinity estimate (log intensity, higher = more binding, comparable within an allelic series)
24 | AAACGATG | 10.6 upbm affinity estimate (log intensity, higher = more binding, comparable within an allelic series)
25 | CTCAATCC | 10.8 upbm affinity estimate (log intensity, higher = more binding, comparable within an allelic series)
26 | ACCGATAA | 11.2 upbm affinity estimate (log intensity, higher = more binding, comparable within an allelic series)
27 | ATTGCCAC | 11 upbm affinity estimate (log intensity, higher = more binding, comparable within an allelic series)
28 | GTCATCTA | 10.5 upbm affinity estimate (log intensity, higher = more binding, comparable within an allelic series)
29 | AAAATCGT | 11 upbm affinity estimate (log intensity, higher = more binding, comparable within an allelic series)
30 | ACAGATTG | 10.8 upbm affinity estimate (log intensity, higher = more binding, comparable within an allelic series)
31 | ATTACTTC | 11.6 upbm affinity estimate (log intensity, higher = more binding, comparable within an allelic series)
32 | ATAAATAC | 11.3 upbm affinity estimate (log intensity, higher = more binding, comparable within an allelic series)
33 | TCAACTAA | 11.2 upbm affinity estimate (log intensity, higher = more binding, comparable within an allelic series)
34 | ATTTCTAA | 11.2 upbm affinity estimate (log intensity, higher = more binding, comparable within an allelic series)
35 | GAATAAAA | 11 upbm affinity estimate (log intensity, higher = more binding, comparable within an allelic series)
36 | ACATGTTA | 10.7 upbm affinity estimate (log intensity, higher = more binding, comparable within an allelic series)
37 | GCGATATA | 10.6 upbm affinity estimate (log intensity, higher = more binding, comparable within an allelic series)

Biological target: MSX2 (Homo sapiens, UniProt P35548 130-214, F161Y)
Test: PBM; 200 nM protein, PBS
Conditions: dsDNA, one strand shown

Chain of MSX2 (Homo sapiens, UniProt P35548 130-214, F161Y) (P35548 130-214 F161Y): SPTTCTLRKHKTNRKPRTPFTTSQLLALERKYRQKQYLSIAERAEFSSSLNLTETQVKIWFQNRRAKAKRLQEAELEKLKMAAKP

Row | Sequence | binding signal
38 | ATCAATCC | 11.1 upbm affinity estimate (log intensity, higher = more binding, comparable within an allelic series)
39 | AGTCCTAA | 11.2 upbm affinity estimate (log intensity, higher = more binding, comparable within an allelic series)
40 | AAGAATCA | 10.6 upbm affinity estimate (log intensity, higher = more binding, comparable within an allelic series)
41 | AAACGATC | 10.8 upbm affinity estimate (log intensity, higher = more binding, comparable within an allelic series)
42 | ATCATCGG | 10.8 upbm affinity estimate (log intensity, higher = more binding, comparable within an allelic series)
43 | AATCGCAT | 10.8 upbm affinity estimate (log intensity, higher = more binding, comparable within an allelic series)
44 | ACCTCAAT | 10.9 upbm affinity estimate (log intensity, higher = more binding, comparable within an allelic series)
45 | GGAAATAA | 11.4 upbm affinity estimate (log intensity, higher = more binding, comparable within an allelic series)
46 | ATCAAAAT | 11.1 upbm affinity estimate (log intensity, higher = more binding, comparable within an allelic series)
47 | CAATCCGA | 10.8 upbm affinity estimate (log intensity, higher = more binding, comparable within an allelic series)
48 | CAAATTCA | 10.7 upbm affinity estimate (log intensity, higher = more binding, comparable within an allelic series)
49 | AAGCAAAT | 11.1 upbm affinity estimate (log intensity, higher = more binding, comparable within an allelic series)
50 | ATTTTTGG | 10.6 upbm affinity estimate (log intensity, higher = more binding, comparable within an allelic series)
51 | AATCAGGC | 11.2 upbm affinity estimate (log intensity, higher = more binding, comparable within an allelic series)
52 | ATTTGTCC | 11 upbm affinity estimate (log intensity, higher = more binding, comparable within an allelic series)
53 | GACCATTA | 11.7 upbm affinity estimate (log intensity, higher = more binding, comparable within an allelic series)
54 | CAAATAAG | 10.9 upbm affinity estimate (log intensity, higher = more binding, comparable within an allelic series)
55 | CTCAATCC | 10.7 upbm affinity estimate (log intensity, higher = more binding, comparable within an allelic series)
56 | ACCGATAA | 11.1 upbm affinity estimate (log intensity, higher = more binding, comparable within an allelic series)
57 | ATTGCCAC | 11 upbm affinity estimate (log intensity, higher = more binding, comparable within an allelic series)
58 | GTCATCTA | 10.4 upbm affinity estimate (log intensity, higher = more binding, comparable within an allelic series)
59 | AAAATCGT | 10.9 upbm affinity estimate (log intensity, higher = more binding, comparable within an allelic series)
60 | ACAGATTG | 10.8 upbm affinity estimate (log intensity, higher = more binding, comparable within an allelic series)
61 | ATTACTTC | 11.5 upbm affinity estimate (log intensity, higher = more binding, comparable within an allelic series)
62 | ATAAATAC | 11.3 upbm affinity estimate (log intensity, higher = more binding, comparable within an allelic series)
63 | TCAACTAA | 11 upbm affinity estimate (log intensity, higher = more binding, comparable within an allelic series)
64 | ATTTCTAA | 11 upbm affinity estimate (log intensity, higher = more binding, comparable within an allelic series)
65 | GAATAAAA | 10.9 upbm affinity estimate (log intensity, higher = more binding, comparable within an allelic series)
66 | GCGATATA | 10.5 upbm affinity estimate (log intensity, higher = more binding, comparable within an allelic series)
